Compound activity as filed in PubChem.
Bead autofluor: compound fluorescence in toxin protease inhibitor counterscreen | actives 3.1% (n = 360,000) | fluorescence intensity (concentration not given with the values) | compound autofluorescence counterscreen, microsphere flow cytometry; active compounds read high | AID 624483; in the data active = fluorescence intensity above about 16000; inconclusive = no clear call, values can overlap the other calls
Anthrax LF inh2: Bacillus anthracis LF protease inhibitors, primary screen, biochemical, multiplex microsphere, MLPCN library. multiplex microsphere protease cleavage assay. inhibition, % at 10 µM. actives 0.12% (n = 360,000). AID 588501, 2011; note: plate controls were buffer without enzyme for full effect and enzyme alone for no effect
BoNT F protease: BoNT/F light chain protease inhibitors, primary screen, biochemical, flow cytometry, MLPCN library | AID 588497, 2011 | inhibition, % at 10 µM | Botulinum neurotoxin type F light chain protease (Clostridium botulinum) | Multiplex microsphere protease cleavage assay | actives 0.22% (n = 360,000); in the data active = inhibition above about 35%, passing the limit was not always enough; inconclusive = no clear call, values can overlap the other calls; note: plate controls were buffer without enzyme for full effect and enzyme alone for no effect
BoNT A protease: BoNT/A light chain protease inhibitors, primary screen, biochemical, flow cytometry, MLPCN library. multiplex microsphere protease substrate cleavage. AID 588499, 2011. Botulinum neurotoxin type A light chain protease (Clostridium botulinum A str. ATCC 3502). inhibition, % at 10 µM. actives 0.17% (n = 360,000); note: plate controls were buffer without enzyme for full effect and enzyme alone for no effect
MazEF act: activators of E. coli MazEF toxin-antitoxin RNase, primary screen, biochemical, fluorescence, uHTS; Endoribonuclease toxin MazF (Escherichia coli (strain K12)), P0AE70; activation, % at 20 µM; actives 0.32% (n = 350,000); AID 504720, 2011; FAM/BHQ RNA-DNA oligo cleavage fluorescence, 5 h; in the data active = activation above about 50%
Active calls of the source: *; ? = inconclusive; . = no result given. Compounds with a hit are over-represented: about 3.7% of the library has one in this group of screens. Cut-off read from the data, not from the text of the source, unless noted: active = inhibition above about 30%; inconclusive = no clear call, values can overlap the other calls; inactive = below that.

SMILES	Bead autofluor	Anthrax LF inh2	BoNT F protease	BoNT A protease	MazEF act
CNC(=O)C1CC(=O)N(Cc2ccc(OC)c(OC)c2)C(=Nc2ccc(OC)cc2)S1 (stereo unspecified)	2904	-6	1	0	-2
Cc1cccc(NC(=O)c2ccc(NCC3CCCO3)c([N+](=O)[O-])c2)n1 (stereo unspecified)	4203	-6	-4	-1	7
COc1ccccc1CNC(=O)c1cccc(S(=O)(=O)N(C)c2ccccc2)c1	2982	0	0	0	2
COc1ccc(-c2ccc(SCC(=O)N3CCOCC3)nn2)cc1	22594*	-3	6	1	3
Cc1ccnc(N2CCC(C(=O)NCc3ccc4c(c3)OCO4)CC2)n1	20911*	0	4	?	-1
COc1ccc(C(=O)Nc2cc(C(C)=O)c(C)oc2=O)cc1	4373	-14	0	0	-3
O=C(Nc1ccccc1)c1ccc(OC(=O)c2cc3ccccc3o2)cc1	21900*	2	4	2	-1
O=C1C(=O)N(c2ccccc2)C(c2ccccc2[N+](=O)[O-])/C1=C(\O)c1ccccc1 (stereo unspecified)	4221	-5	0	0	0
COc1ccc([C@H]2CC(=O)C=C(c3cc(C(F)(F)F)cc(C(F)(F)F)c3)C2)cc1	3544	-4	-6	0	-7
CCOC(=O)c1ccc(NC(=O)CC2C(=O)N(c3ccccc3)C(=O)N2CCCOC)cc1 (stereo unspecified)	19974*	-4	-1	0	4
Cn1c(=O)[nH]c(=O)c2c1nc(N1CCc3ccccc3C1)n2CCSc1nc2ccccc2s1	16749*	-2	-1	0	-46
COc1nc(-c2cccs2)cc(-c2ccc(C)cc2)c1C#N	21880*	-3	5	5	-9
Cc1cc(C)cc(NC(=O)C2C3C=CC4(O3)C2C(=O)N(CCCN(C)C)C4C(=O)NC2CCCC(C)C2C)c1 (stereo unspecified)	5514	-1	13	0	7
Clc1nnc(N/N=C/c2ccccc2)c2ccccc12	16810*	-5	-3	-3	6
O=C1CC(c2ccccc2)n2ncnc2N1 (stereo unspecified)	21144*	-1	-3	?	0
Cc1cccc(NC(=O)c2ccccc2C(=O)O)c1	19743*	-1	3	1	8
CCOC(=O)C1CCN(C(=O)CSc2cc(=O)n(CC)c3ccccc23)CC1	16952*	0	-6	-3	4
CC(=O)NC(Cc1ccccc1)C(=O)NC1CCN(C(=O)c2cnccn2)CC1 (stereo unspecified)	16732*	-1	-1	?	-12
CCCOc1ccc(C2C(=O)N(C3CCCCC3)CC(=O)N2C2CC2)cc1OC (stereo unspecified)	20615*	-2	-3	-2	-2
Nn1c(SCc2ccccc2F)nnc1-c1ccncc1	.	.	.	.	1
COc1ccc(C(=O)N2CCC(C(=O)Nc3ccccc3OC)CC2)cc1	22688*	-1	-3	?	8
Cc1cc(C)n(CC(C)NCc2cn[nH]c2-c2ccc(C)c(C)c2)n1 (stereo unspecified)	28071*	-4	13	-5	-3
COc1ccc(C2C(C(=O)N3CCOCC3)=C(C)NC3=C2C(=O)CC(C)(C)C3)c(OC)c1 (stereo unspecified)	6057	-3	8	0	8
COc1ccc(/C=C2/SC(=S)N(CCC(=O)O)C2=O)cc1	21113*	-2	-1	-2	-1
CCCc1[nH]n(-c2nc3ccccc3s2)c(=O)c1C=NCCN1CCOCC1	15365	-7	27	?	3
SMILES	Bead autofluor	Anthrax LF inh2	BoNT F protease	BoNT A protease	MazEF act
CCOC(=O)Cc1nc(-c2ccc(Cl)cc2)n[nH]1	4678	-7	0	-2	2
CCC(C)NC(=O)c1cnn2c1NC(c1ccc3c(c1)OCO3)CC2C(F)(F)F (stereo unspecified)	19687*	-1	1	1	4
CN1C(=O)C(=Cc2ccc(N3CCCCCC3)o2)C(=O)N(C)C1=S	14036	30*	197*	27	32
COc1ccc(Cn2c(C)nc3c(c(=O)c4ccccc4n3C)c2=O)cc1	4864	-4	?	?	5
O=C(CS(=O)(=O)c1ccccc1)Nc1nnc(-c2cccs2)o1	5493	-1	-3	0	-3
Cc1noc(C)c1C(=O)Nc1ccc(F)cc1	2035	0	-5	0	-5
CCCCOc1cccc(C(=O)Nc2ccc(S(=O)(=O)Nc3nnc(CC)s3)cc2)c1	3580	1	0	1	1
